Among all 18,000 compounds or so, fewer than 10 showed an effect of 50% or more. Only a sample is shown.

In this assay the test system is Pseudomonas aeruginosa. Kind of assay: Antibacterial activity against Pseudomonas aeruginosa PAO397 [PAO1 d(mexAB-oprM) d(mexCD-oprJ) d(mexEF-oprN) d(mexJKL) d(mexXY) d(opmH)] (CO-ADD:GN_211); MIC in CAMBH media using NBS plates, by OD(600). The format is functional. The conditions noted are these: Concentration 300 ug.mL-1, ASSAY_TEST Inhibition of Bacterial Growth, detection method Absorption (OD600), MEDIA CAMHB, plate type 384well, CORNING #3640, time 18 hr.
A word on the Inhibition: it is the drop in the measured response relative to a control, in per cent. As to `c1ccc(C/N=C2/CCCCCN2)nc1`, the Inhibition is 23.32%.
To `CS(=O)(=O)NC(c1ccc(F)cc1)c1cccnc1` (stereo unspecified) belongs -27.51%; to `O=C(CN1CCNC(=O)C1)NCCOc1ccccc1`, 25.17%.
Consider `CC(=O)NCc1cn2c(C)cccc2n1`, for which the Inhibition is reported as -5.3%.
`CN1N=C(C(=O)Nc2ccc(Cl)cn2)CCC1=O`: the Inhibition is listed as 8.23%.
To `COCCn1ccnc1CN1CCN(C)C(CO)C1` (stereo unspecified) belongs -3.82%; to `Cc1c(NC(=O)c2cnccn2)cccc1C(N)=O`, 2.03%.
Turning to `N#Cc1ccc(OC2CCNC2)nc1` (stereo unspecified), the Inhibition was 1.63%.
For `CC1(C)C(=O)NCCN1S(=O)(=O)c1ccccc1`, the Inhibition is reported as -8.7%.
For `CC1CCN(C(=O)NCCS(=O)(=O)C(C)(C)C)C1` (stereo unspecified), the Inhibition is given as 10.36%.
Turning to `CC(C)OCC(O)CN1CCc2ccc(O)cc2C1` (stereo unspecified), the Inhibition is -14.27%.
In the case of `CC1COCCN1Cc1cn2ccccc2n1` (stereo unspecified), the Inhibition is recorded as 15.25%.
For `NCc1cc2c([nH]c1=O)CCCC2` the value was 4.51%; for `O=C(NCCCN1CCc2ccccc2C1)C1CC1`, -1.62%.
To `CCn1ccc(C(=O)NCc2ccco2)n1` belongs 2.87%; to `NCCN1C(=O)COc2ccccc21`, -12.94%.
Take `CC(C)N(CCOc1ccccc1C#N)CC(N)=O`: the Inhibition is listed as -27.27%.
To `O=C(CCc1ccccn1)NCCn1cccc1` belongs 9.1%; to `CC(C)n1nccc1NC(=O)CN(C)Cc1ccco1`, 9.78%.
To `O=C(c1cccc(-n2cccn2)n1)N1CCCC1` belongs 17.03%; to `CN1CCN(C(N)=O)C(c2ccccc2)C1` (stereo unspecified), 4.12%.
For `O=C(CNC(=O)N1CCC=C(Br)C1)N1CCCCC1` the value was -37.56%; for `Cc1cc(CO)ccc1N1CCOCC1`, 6.45%; for `NCC1CCN(c2cnn(CC3CCC3)c(=O)c2)CC1`, -9.55%.
For `CNc1ccc(N2CCOCC2)nc1`, the Inhibition worked out at -26.42%.
For `CCn1cnnc1CNC(=O)c1cccc(N(C)C)c1` the value was -1.56%; for `CN(C)C1CCCN(C(=O)c2n[nH]c(N)c2Cl)CC1` (stereo unspecified), -17.73%.
In the case of `Cn1cccc1CNCCNC(=O)c1ccn[nH]1`, the Inhibition turned out to be -19.28%.
With `COC(=O)CN1CCCC1=O`, the Inhibition was 5.23%.
With `COC(=O)CCCC(=O)N1CCC2(CCCC2)C1`, the Inhibition is given as 14.7%.
To `COC(=O)CNC(=O)CSc1nc(C)cc(C)c1C#N` belongs -8.27%; to `CS(=O)(=O)CC1(CNc2cccc(C(F)(F)F)n2)CC1`, -21.2%; to `CC(c1ccc(F)cc1)N(C)C(=O)CCCN` (stereo unspecified), -12.4%.
For `CCOCC(=O)N(C)Cc1cccc2cnccc12` the value was -38.69%; for `OCc1cc(CNc2ncccn2)ccc1F`, 6.43%; for `c1nsnc1-c1nc(C2CCCO2)no1` (stereo unspecified), -21.13%.
As for `CN(C)C(CNC1=NCCN1)c1ccsc1` (stereo unspecified), the Inhibition is -1.92%.
For `CN(C)[C@@H]1CN(C(=O)c2ncccn2)C[C@H]1CO` the value was 3.69%.
Regarding `Cc1ccc(C(=O)NCCNC(=O)c2ccco2)cc1`, the Inhibition is -53.65%.
`CC(=O)NC(CC(=O)N1CCCC1)c1ccc(Cl)cc1` (stereo unspecified): the Inhibition was -24.39%.
For `Cc1ccnc(NCCS(=O)(=O)NCC2CCC2)c1` the value was -18.59%; for `Cc1cc(NC(=O)Nc2ccccn2)n(C)n1`, 4.35%.
To `C=C(C)CN1CCC(NC(=O)NC2CC2)CC1` belongs -6.54%; to `COCCNC(=O)NCCc1ccc(C)c(OC)c1`, 7.38%; to `O=C(NC1CC1)c1n[nH]c2ccccc12`, -5.33%.
For `COC(=O)CNc1ccc2ccn(C)c(=O)c2c1` the value was 13.73%.
As to `Cc1csc(N2CCCN(C(=O)c3cnsn3)CC2)n1`, the Inhibition is recorded as -3.72%.
For `CC(CO)Sc1ccc(S(=O)(=O)C(F)F)cc1` (stereo unspecified) the value was 16.44%.
For `COCCNCCNC(=O)c1ccc(Cl)c(C)c1` the value was -10.19%; for `CCNC(=O)CSc1nc(C)c(C)n1CCOC`, 3.04%.
To `c1ccc(C2=NCCN2)nc1` belongs 8.57%; to `COCCCn1c(SC2CCCCNC2=O)n[nH]c1=O` (stereo unspecified), -25.74%; to `O=C(CCCc1nccs1)NCC(=O)N1CCCCC1`, -6.34%.
Consider `COc1ccc(C(=O)N2C[C@@H](CO)[C@H](N(C)C)C2)cn1`, for which the Inhibition stood at -8.8%.
To `N[C@@H]1CC[C@@H]1NC(=O)CCn1cc(Cl)cn1` belongs -25.34%.
For `CC(C)C(=O)Nc1ccc(N2CCOCC2)nc1` the value was 4.38%; for `CCNC(=O)COC(=O)c1cc(O)nc2ccccc12`, -1.47%.
To `CCC(=O)N1CCCN(c2ccncc2Cl)CC1` belongs -2.88%.
`CC(C)c1cccc(S(=O)(=O)N2CCCC2CN)c1` (stereo unspecified): the Inhibition was -46.42%.
To `CN1CCCC(CCN)C1` (stereo unspecified) belongs 8.27%; to `CC(C)c1ccn(CC(=O)NC2CC2)n1`, 1.75%; to `CC(=O)N1CCCn2nc(-c3cccnc3)cc2C1`, 11.49%.
To `O=C1CN(Cc2ncc[nH]2)CCN1C1CCCC1` belongs 2.49%; to `COCC(=O)Nc1cccc(CN2CCCC2)c1`, -2.77%.
On to `CC(O)CCS(C)(=O)=O` (stereo unspecified), for which the Inhibition is listed as 4.88%.
To `N#CCSCC(=O)NCc1ccccc1F` belongs -29.21%.
For `COCCNS(=O)(=O)C1CCCCC1` the value was -6.37%; for `CN1CCC(CN(C)Cc2cncs2)C1` (stereo unspecified), 2.31%; for `CCN1CCN(CC(=O)Nc2ccc(C)cc2C)CC1`, -4.07%.
For `NC(=O)C1CCN(C(=O)C2CCCO2)CC1` (stereo unspecified) the value was -13.49%.
On to `N#Cc1ncc(Cl)cc1Cl`, for which the Inhibition was 28.39%.
To `O=C(NCc1nnc2n1CCC2)Nc1cn[nH]c1` belongs 21.21%.
To `O=C(c1ccc(C2CCCNC2)cc1)N1CCSCC1` (stereo unspecified) belongs -23.58%; to `COc1ccccc1OCC(C)N` (stereo unspecified), 15.24%; to `c1cn(-c2cc(N3CCSCC3)ncn2)cn1`, 8.05%.
Take `CN(C)CCOC1CCNCC1`: the Inhibition is on record as 12.65%.
For the compound `CN1CCC(CN(C)S(=O)(=O)c2ccccc2)CC1`, the Inhibition is reported as -25.1%.
Take `CCCOc1cccc(NCCCS(C)(=O)=O)c1`: the Inhibition is 1.09%.
To `O=C(c1ccsc1)N1CCCN(c2cccnn2)CC1` belongs 0.34%; to `Cn1nc(C(=O)Nc2nc(CC(N)=O)cs2)ccc1=O`, 12.8%.
To `COCCNC(=O)CN1CCC2(CC1)OCCO2` belongs 24.44%; to `CC(C)c1nc(CN(CCO)Cc2nccn2C)co1`, -7.36%; to `CC(C)(C)c1noc(CN2CCSCC2)n1`, -15.23%.
To `O=C(CCc1ccc2[nH]ccc2c1)N1CCOCC1` belongs -29.4%; to `CCOc1cc(C(=O)NC2=NCCS2)ccc1OC`, 13.17%; to `NC(=O)CCC1CCNCC1`, -8.79%.
Turning to `CC(O)CN(C)c1ncc(Br)cn1` (stereo unspecified), the Inhibition is listed as -40.03%.
To `CCc1ccccc1CN` belongs 3.32%; to `CNC(=O)c1ccc(C)c(NC(=O)c2ccco2)c1`, -0.03%; to `NC(=O)CN1CCC(NC(=O)c2cc(Br)c[nH]2)CC1`, 14.11%.
For the compound `NC1CCCN(c2noc(-c3ccccc3)n2)CC1` (stereo unspecified), the Inhibition turned out to be 0.95%.
For `O=C(CN1CCCC1c1ccco1)N1CCOCC1` (stereo unspecified) the value was 18.12%; for `CC(C)(C(=O)N1CC[S+]([O-])C(C)(C)C1)c1ccccc1` (stereo unspecified), 12.17%.
Regarding `Nc1ncccc1CN1CCc2ccccc2CC1`, the Inhibition is reported as 7.61%.
To `Cc1cc(C)n(-c2ccc(C(=O)NC(C)(C)C)cn2)n1` belongs 9.83%; to `CC(C)C(=O)NCc1ccnc(-n2cccn2)c1`, 10.08%; to `CCOc1cccc(NC(=O)c2ccc(C)[nH]c2=O)n1`, 14.98%.
Turning to `Cc1cc(NC(=O)CCn2ccnc2)no1`, the Inhibition is 1.69%.
For `Cc1cc(C)cc(OCC(=O)N2CCNCC2)c1` the value was -0.07%; for `CC1CN(c2cc(CN)ccn2)CCO1` (stereo unspecified), 10.77%.
To `OCc1ccncc1NCC1CCOCC1` belongs 8.94%; to `CCNc1ncc(C(=O)N[C@@H]2CC[C@@H](N)C2)cn1`, 21.83%; to `COCCN(C)C(=O)Nc1cccc(C)n1`, -9.37%.
For `NCC(O)CN1CCc2ccccc2C1` (stereo unspecified) the value was -6.8%.
Take `CC(CN)N(C)C(=O)c1ccccc1Br` (stereo unspecified): the Inhibition was 12.75%.
In the case of `CNc1nnc(SCc2csc(NC(C)=O)n2)s1`, the Inhibition is listed as -5.82%.
For `CCN(C)CCNC(=O)c1cc(C2CC2)[nH]n1` the value was -3.76%; for `Cc1cc(N(C)C)nc(N2CCCC2C(=O)N(C)C)n1` (stereo unspecified), -8.5%; for `CCC(C(=O)Nc1ccccc1)N1CCS(=O)(=O)CC1` (stereo unspecified), 18.51%.
To `Fc1ccccc1CN1CCn2ccnc2C1` belongs -12.72%; to `NC(=O)NCC1CCN(Cc2ccccc2)C1` (stereo unspecified), -16%; to `CCN(Cc1[nH]cnc1C)C1CCS(=O)(=O)C1` (stereo unspecified), 6.36%.
For `NCCCc1cn[nH]c1` the value was 12.47%; for `CN1Cc2cccn2CC1CNC(=O)NC1CCCC1` (stereo unspecified), -13.25%; for `COCCCOc1cnc(C#N)cn1`, -8.76%.
As to `O=C(c1ccc(Br)cn1)N1CCN(CCO)CC1`, the Inhibition is 18.45%.
For `COc1ccc(CC(C)=O)cn1` the value was 4.82%; for `CC(CS(C)(=O)=O)NC(=O)C(C)(C)C` (stereo unspecified), -7.14%.
For `CC(Cn1cccn1)NC(=O)CCc1ccc(F)cc1` (stereo unspecified) the value was -50.8%; for `CN(C(=O)COCC1CC1)c1nc2ccccc2n1C`, 4.52%; for `Nc1ccc(CN2CCN(CC(F)(F)F)CC2)cn1`, -9.81%.
For `COc1nc(C)ccc1C#N` the value was 11.86%; for `CC(C)n1cc(C(=O)NCCN(C)S(C)(=O)=O)cn1`, 17.41%; for `COc1ccc(C)c(NC(=O)N(C)CCN(C)C)c1`, -15.47%.
Consider `Cc1ccc(NC(=O)NC2(CCO)CCOCC2)s1`, for which the Inhibition is given as -4.26%.
To `CCc1ccc(CN2Cc3cnn(CCO)c3C2)nc1` belongs 18.58%; to `CC(CC(=O)N1CC[C@H](O)C1)c1cccc(F)c1` (stereo partly specified), -15.14%; to `COc1ccc2c(c1)[C@@H](O)CCC2`, -31.22%.
For `Cc1ccccc1OCCN1CCC(C(N)=O)CC1` the value was 0.98%; for `Cc1cc(NC(=O)NCC2CCN(CCO)CC2)no1`, 13.32%.
In the case of `CC(=O)N1CCN(c2ccc(CN)cc2)CC1`, the Inhibition is -1.93%.

The record behind these values is ChEMBL document CHEMBL4513160, “CO-ADD screening of MMV (CH) - Small Polar Library”.
